# LMP1 NFkB inh – EBV LMP1-driven NF-kappaB luciferase reporter inhibitors, primary screen, cell-based, luminescence, single point | AID 504558, 2011 | inhibition, % at 12.5 µM | 0.69% of 350,000 active | LMP1-induced NF-kappaB luciferase reporter cells; in the data active = inhibition above about 41%; inconclusive = no clear call, values can overlap the other calls;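 note: 0% = neutral control wells and 100% = reference inhibitor control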
# PGC1a acetyl inh – inhibitors of PGC1a acetylation signal, primary screen, cell-based, U2OS, AlphaScreen, inhibitor mode | AlphaScreen anti-acetyl-lysine; with virally co-expressed GCN5 acetyltransferase | AID 651687, 2012 | inhibition, % at 15.6 µM | 0.17% of 350,000 active;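 active = every replicate shows inhibition of at least 40%; inconclusive = mean inhibition at least 40% but some replicate below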;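 note: 0% = neutral control wells and 100% = positive control wells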
# LGR2 inh – inhibitors of bursicon-induced LGR2 CRE-luciferase signal, primary screen, cell-based, HEK293, CRE-luciferase reporter, bursicon stimulation; Drosophila bursicon receptor LGR2 (rickets); bursicon-stimulated, 4 h; inhibition, % at 9.99 µM; 0.35% of 380,000 active; AID 720647, 2013;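 active = drop in luminescence signal, shown as inhibition above about 50% in the replicate tests, limit read from the data, passing the limit was not always enough; inconclusive = probably only some replicates passing the limit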;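 note: agonist challenge used bursicon conditioned medium at about half maximal strength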
# TRPM1 prom inh – inhibitors of MITF-dependent TRPM1 promoter reporter, primary screen, cell-based, SK-MEL-5, single point, luciferase; AID 488899, 2010; SK-MEL-5 TRPM1 promoter luciferase, 24 h; 0.83% of 330,000 active; inhibition, % at 12.5 µM;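 active = mean inhibition across replicates of 60% or more, whatever share of single replicates reaches that level; inconclusive = some that reach 60%, reason not given; inactive = mean inhibition across replicates below 60%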
# PAX8 reporter – inhibitors of PAX8-driven TPO luciferase reporter, primary screen, RMG-I cells, single concentration; inhibition, % at 12.6 µM; SteadyGlo, 24 h; 1.2% of 360,000 active; AID 652154, 2013;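 active = mean replicate inhibition at least 60% with every replicate also reaching 60%; inconclusive = only one of the two criteria is met; inactive = mean below 60% and not all replicates reaching 60%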;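 note: luciferase light reporting Pax8 driven TPO promoter activity; plate controls were median of neutral control wells for no effect and mitoxantrone controls for full effect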
# EWS-Fli inh – EWS/Fli-driven NR0B1 reporter inhibitors, primary screen, A673 cells, NR0B1 luciferase, luminescence, MLPCN library; 0.67% of 350,000 active; inhibition, % at 12.6 µM; viability-normalised;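 active = mean inhibition of at least 50% after viability correction, with every replicate also passing that limit; inconclusive = mean reaches 50% but only one of two replicates passes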;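 note: firefly luciferase signal divided by Alamar Blue viability fluorescence both relative to DMSO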
# * hit, by the source's call; ? = inconclusive; nt = no result given; ! = repeats disagree. Hits are enriched below; roughly 2.2% of the tested compounds scored in any of these assays.
SMILES,LMP1 NFkB inh,PGC1a acetyl inh,LGR2 inh,TRPM1 prom inh,PAX8 reporter,EWS-Fli inh
COc1ccc2sc(N(CCCN(C)C)C(=O)c3ccc(S(=O)(=O)N4CCCC4)cc3)nc2c1,-12,3,9,-2,-16,-17
O=C(C[C@H]1CC[C@@H]2[C@H](COC[C@@H](O)CN2S(=O)(=O)c2cccc(F)c2)O1)Nc1ccccc1,nt,-5,-10,nt,nt,nt
COc1ccc(-c2ccc3c(c2)O[C@@H](CN(C)Cc2cccnc2)[C@H](C)CN([C@H](C)CO)S3(=O)=O)cc1,nt,8,12,nt,nt,21
CCCc1nnc(NC(=O)c2nc(S(=O)(=O)Cc3cccc(C)c3)ncc2Cl)s1,9,nt,-10,78*,-7,nt
C[C@H](CO)N1C[C@H](C)[C@H](CN(C)S(=O)(=O)c2cccs2)OCCCC[C@H](C)Oc2ccc(NC(=O)Nc3ccc(C(F)(F)F)cc3)cc2C1=O,nt,-3,-14,nt,75*,-6
CCCN(CCC)c1nc(-c2ccccn2)nc2ccccc12,37,27,15,44,60,41
CCCNC(=O)C[C@H]1CC[C@@H]2[C@H](COc3ccc(NC(=O)Nc4c(C)noc4C)cc3C(=O)N2C)O1,nt,0,2,nt,-4,-3
Cc1ccc2nc(-c3ccc(NC(=O)C4CCCO4)cc3)[nH]c2c1 (configuration not stated),34,-4,60*,10,nt,nt
CN(C)CCNC(=O)/C(=C/c1ccc(-c2ccc(Cl)cc2Cl)o1)NC(=O)c1ccccc1,-25,nt,-4,95*,17,nt
C[C@@H]1CCCCO[C@H](CN(C)Cc2ccc(C(F)(F)F)cc2)[C@@H](C)CN([C@@H](C)CO)C(=O)c2cc(NS(=O)(=O)c3ccc(Cl)cc3)ccc2O1,nt,-12,48,nt,113*,17
O=S(=O)(NC1c2cccc3cccc(c23)C1Sc1ncccn1)c1ccccc1 (configuration not stated),61*,nt,16,1,-3,6
O=C(NC1C(=O)NNC1c1ccccc1)c1ccccc1 (configuration not stated),44*,-1,nt,-23,nt,nt
CC1(Cc2cccc(F)c2)C(=O)Nc2ccc(-c3cccnc3)cc21 (configuration not stated),nt,21,19,nt,-18,-6
O=C(O)c1ccc(S(=O)(=O)/N=C2\C=C(Nc3ccccc3F)C(=O)c3ccccc32)cc1,-14,nt,101*,46,14,?
OCCCNc1c2ccccc2nc2ccccc12,-87,-41,19,83*,33,20
CN1C(=O)c2cc(NS(=O)(=O)c3ccc(Cl)cc3)ccc2OC[C@H]2O[C@@H](CC(=O)N3CCc4ccccc4C3)CC[C@@H]21,nt,-8,11,nt,74*,19
CCC(=O)/C=C1/Sc2ccccc2N1CC,-6,8,2,12,nt,nt
COC(=O)C[C@H]1CC[C@H]2[C@@H](COc3ccc(NC(=O)Cc4cccs4)cc3C(=O)N2C)O1,nt,nt,21,nt,6,1
Cc1noc(C)c1S(=O)(=O)Nc1ccc2c(c1)C(=O)N([C@H](C)CO)C[C@H](C)[C@H](CN(C)Cc1ccc(C(F)(F)F)cc1)OCCCC[C@H](C)O2,nt,10,-30,nt,74*,nt
Cc1ccc(C)c2c1c1ccccc1n2C,-4,6,2,13,-13,9
Cc1cc(C(F)(F)F)c(C#N)c(SCC(=O)Nc2nc3ccccc3s2)n1,-23,0,36,25,-139,46
COc1ccc(C(O)C(CN2CCOCC2)c2ccccc2)cc1F (configuration not stated),0,9,nt,6,-7,nt
CC1=NN(C(C#N)c2ccccc2O)C(C)(C)C1 (configuration not stated),4,-1,2,9,-6,9
Cc1csc2sc(-c3ccnc(SCC(=O)NCc4ccccc4)n3)c(C)c12,16,-6,-14,11,30,55*
CC(=O)NCCC1CCCCN1Cc1nc(Cc2cccc(C(F)(F)F)c2)no1 (configuration not stated),1,2,7,8,-2,6
